{"source": "PubChem BioAssay (EPA / NIEHS)", "key": {"[1]": {"target": "rat Adenylate Cyclase, Forskolin Stimulated, Adcy5 (gene 64532) (UniProt Q04400)", "sequence (Q04400 whole entry, looked up)": "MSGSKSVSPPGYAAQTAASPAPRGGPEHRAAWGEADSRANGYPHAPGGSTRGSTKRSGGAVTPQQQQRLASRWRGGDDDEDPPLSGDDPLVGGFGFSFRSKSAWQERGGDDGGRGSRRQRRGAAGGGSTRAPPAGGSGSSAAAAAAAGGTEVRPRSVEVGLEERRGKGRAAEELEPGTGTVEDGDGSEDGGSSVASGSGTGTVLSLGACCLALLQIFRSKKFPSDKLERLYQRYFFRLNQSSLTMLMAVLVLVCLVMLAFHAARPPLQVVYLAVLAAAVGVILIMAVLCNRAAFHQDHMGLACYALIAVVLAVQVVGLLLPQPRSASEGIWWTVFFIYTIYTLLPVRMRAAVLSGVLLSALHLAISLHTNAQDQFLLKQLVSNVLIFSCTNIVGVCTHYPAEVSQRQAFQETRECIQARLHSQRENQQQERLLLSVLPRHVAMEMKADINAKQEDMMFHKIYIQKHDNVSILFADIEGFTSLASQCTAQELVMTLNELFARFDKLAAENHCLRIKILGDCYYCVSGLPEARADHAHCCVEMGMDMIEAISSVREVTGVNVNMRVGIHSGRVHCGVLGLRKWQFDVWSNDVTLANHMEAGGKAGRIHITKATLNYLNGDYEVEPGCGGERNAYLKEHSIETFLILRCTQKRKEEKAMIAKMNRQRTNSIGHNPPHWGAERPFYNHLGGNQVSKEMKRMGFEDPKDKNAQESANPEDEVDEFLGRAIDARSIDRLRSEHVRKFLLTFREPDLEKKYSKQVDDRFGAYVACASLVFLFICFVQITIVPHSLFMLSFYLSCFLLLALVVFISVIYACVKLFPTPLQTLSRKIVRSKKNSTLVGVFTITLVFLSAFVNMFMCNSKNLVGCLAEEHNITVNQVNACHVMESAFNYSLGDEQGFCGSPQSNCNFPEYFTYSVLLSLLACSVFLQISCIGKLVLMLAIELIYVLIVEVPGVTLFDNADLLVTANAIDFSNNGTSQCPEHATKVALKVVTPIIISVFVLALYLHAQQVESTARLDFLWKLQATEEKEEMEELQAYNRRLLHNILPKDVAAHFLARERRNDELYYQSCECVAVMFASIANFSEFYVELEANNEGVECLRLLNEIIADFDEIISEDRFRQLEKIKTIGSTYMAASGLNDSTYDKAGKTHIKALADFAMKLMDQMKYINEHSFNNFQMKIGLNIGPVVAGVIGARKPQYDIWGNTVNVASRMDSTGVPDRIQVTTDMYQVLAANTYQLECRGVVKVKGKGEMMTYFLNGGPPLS", "experiment": "NVS_ENZ_rACFSKBinding: NovaScreen (NVS) Enzymatic Assay for rat Adenylate Cyclase, Forskolin Stimulated (AID 2283232)", "procedure,_shortened": "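Rat forebrain membrane preparation, cell-free, read 1 h after dosing by filter-based scintillation counting. Primary screen in duplicate at 25 uM; actives (e.g. ≥30% inhibition) rerun in concentration-response up to 50 uM; fit versus DMSO.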"}, "[2]": {"target": "rat Monoamine Oxidase, MAO-B, Central (MAOBC), Maob (gene 25750) (UniProt P19643)", "sequence (P19643 whole entry, looked up)": "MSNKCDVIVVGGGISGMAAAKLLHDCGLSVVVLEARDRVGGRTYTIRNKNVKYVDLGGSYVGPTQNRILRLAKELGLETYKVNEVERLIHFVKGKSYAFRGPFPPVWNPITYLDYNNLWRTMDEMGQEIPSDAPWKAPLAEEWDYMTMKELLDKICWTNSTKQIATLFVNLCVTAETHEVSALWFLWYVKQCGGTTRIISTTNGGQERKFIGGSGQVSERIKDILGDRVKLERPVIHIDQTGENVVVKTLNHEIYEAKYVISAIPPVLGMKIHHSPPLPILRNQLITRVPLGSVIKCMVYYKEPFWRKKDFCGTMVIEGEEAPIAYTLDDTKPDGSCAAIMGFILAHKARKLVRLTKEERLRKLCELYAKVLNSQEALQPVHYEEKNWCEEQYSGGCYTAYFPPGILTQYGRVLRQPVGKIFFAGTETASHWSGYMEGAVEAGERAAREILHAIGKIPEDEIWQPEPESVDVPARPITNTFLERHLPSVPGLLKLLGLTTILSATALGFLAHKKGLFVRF", "experiment": "NVS_ENZ_rMAOBC: NovaScreen (NVS) Enzymatic Assay for rat Monoamine Oxidase, MAO-B, Central (MAOBC) (AID 2283238)", "procedure,_shortened": "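Rat brain tissue extract served as the cell-free MAO-B source; enzyme activity was read by scintillation counting 1.17 hours after compound addition. Loss of signal versus DMSO baseline was fitted; primary single-concentration screen at 25 uM, follow-up concentration-response up to 50 uM.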"}, "[3]": {"target": "human Caspase 10 (CASP10), CASP10 (gene 843) (UniProt Q92851)", "sequence (Q92851 whole entry, looked up)": "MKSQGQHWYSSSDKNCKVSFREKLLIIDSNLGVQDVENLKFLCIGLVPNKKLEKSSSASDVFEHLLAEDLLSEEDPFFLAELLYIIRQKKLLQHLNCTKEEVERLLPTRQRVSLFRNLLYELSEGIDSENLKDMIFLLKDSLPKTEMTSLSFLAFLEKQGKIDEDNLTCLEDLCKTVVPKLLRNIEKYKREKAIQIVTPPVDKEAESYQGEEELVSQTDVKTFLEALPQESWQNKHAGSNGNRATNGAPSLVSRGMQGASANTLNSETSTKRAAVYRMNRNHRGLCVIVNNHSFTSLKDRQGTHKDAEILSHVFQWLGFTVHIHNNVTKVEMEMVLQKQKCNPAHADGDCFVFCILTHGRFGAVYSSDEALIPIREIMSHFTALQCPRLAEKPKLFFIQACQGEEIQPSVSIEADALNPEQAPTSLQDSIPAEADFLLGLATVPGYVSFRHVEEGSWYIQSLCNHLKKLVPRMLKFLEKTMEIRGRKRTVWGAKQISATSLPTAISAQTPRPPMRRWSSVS", "experiment": "NVS_ENZ_hCASP10: NovaScreen (NVS) Enzymatic Assay for human Caspase 10 (CASP10) (AID 2283133)", "procedure,_shortened": "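Recombinant human caspase-10 from E. coli, cell-free fluorogenic substrate assay read 1 h after dosing. Primary duplicate screen at 25 uM; hits (e.g. ≥30% inhibition) run singly in concentration-response up to 50 uM, normalised to DMSO.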"}, "[4]": {"target": "Voltage-dependent N-type calcium channel subunit alpha-1B (Rattus norvegicus) (UniProt Q02294)", "experiment": "NVS_IC_rCaChN: NovaScreen (NVS) Ion Channel Assay for rat Calcium Channel, Type N (CaChN) (AID 2283317)"}, "[5]": {"target": "human Acetylcholinesterase (AChE), ACHE (gene 43) (UniProt P22303)", "sequence (P22303 whole entry, looked up)": "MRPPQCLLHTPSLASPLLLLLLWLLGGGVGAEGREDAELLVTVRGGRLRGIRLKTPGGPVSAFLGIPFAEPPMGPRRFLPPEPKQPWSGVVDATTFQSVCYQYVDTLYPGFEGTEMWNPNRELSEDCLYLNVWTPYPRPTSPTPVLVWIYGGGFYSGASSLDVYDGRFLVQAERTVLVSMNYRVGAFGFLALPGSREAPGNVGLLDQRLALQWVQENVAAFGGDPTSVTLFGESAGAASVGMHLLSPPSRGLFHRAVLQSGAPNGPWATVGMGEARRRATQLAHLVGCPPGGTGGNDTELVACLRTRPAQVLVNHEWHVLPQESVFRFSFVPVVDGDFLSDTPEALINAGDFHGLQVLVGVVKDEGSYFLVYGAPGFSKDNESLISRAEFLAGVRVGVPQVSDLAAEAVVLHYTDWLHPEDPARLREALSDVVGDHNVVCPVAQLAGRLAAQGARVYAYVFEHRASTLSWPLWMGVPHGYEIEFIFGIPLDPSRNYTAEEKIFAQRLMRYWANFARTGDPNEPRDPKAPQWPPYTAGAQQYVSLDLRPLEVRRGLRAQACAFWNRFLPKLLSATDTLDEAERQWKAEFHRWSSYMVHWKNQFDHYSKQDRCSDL", "experiment": "NVS_ENZ_hAChE: NovaScreen (NVS) Enzymatic Assay for human Acetylcholinesterase (AChE) (AID 2283129)", "procedure,_shortened": "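Cell-free colorimetric enzyme-activity assay; compounds read 0.33 hour after dosing, loss of signal vs DMSO baseline. Primary screen in duplicate at 25 uM single concentration, with active compounds retested in concentration series.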"}}, "note": "Inconclusive results are not listed. Activity calls are given as the source filed them. How the source made its calls: active means hit-call score of the fitted dose curve at least 0.9, where 1 is the maximum; inconclusive means response in the unintended direction; inactive means score below 0.9.", "data": [{"smiles": "N#CSCSc1nc2ccccc2s1", "values": [{"measurement": "AC50", "setting": "[1]", "result": "25 µM (active)"}, {"measurement": "outcome", "setting": "[2]", "result": "inactive"}]}, {"smiles": "Oc1cc2ccccc2c2ccccc12", "values": [{"measurement": "AC50", "setting": "[3]", "result": "11.1 µM (active)"}]}, {"smiles": "COc1ccc(S(=O)(=O)N2C(=O)[C@@](c3ccccc3OC)(N3C[C@H](O)C[C@H]3C(=O)N(C)C)c3cc(Cl)ccc32)c(OC)c1", "values": [{"measurement": "outcome", "setting": "[2]", "result": "inactive"}]}, {"smiles": "O=Cc1ccccc1C=O", "values": [{"measurement": "outcome", "setting": "[4]", "result": "inactive"}]}, {"smiles": "CCN(CC)C(=S)SSC(=S)N(CC)CC", "values": [{"measurement": "AC50", "setting": "[1]", "result": "6.29 µM (active)"}]}, {"smiles": "COc1ccc2c(c1)c(CC(=O)O)c(C)n2C(=O)c1ccc(Cl)cc1", "values": [{"measurement": "outcome", "setting": "[3]", "result": "inactive"}]}, {"smiles": "CCCCCCCCCCCCCCCCOS(=O)(=O)O", "values": [{"measurement": "AC50", "setting": "[5]", "result": "16.8 µM (active)"}, {"measurement": "outcome", "setting": "[3]", "result": "inactive"}]}, {"smiles": "Oc1ccc2ccccc2c1", "values": [{"measurement": "AC50", "setting": "[2]", "result": "14.4 µM (active)"}]}, {"smiles": "Oc1ccc2c(c1)-c1ccccc1C2", "values": [{"measurement": "AC50", "setting": "[2]", "result": "19.6 µM (active)"}]}, {"smiles": "C[C@]12CC[C@@H]3c4ccc(O)cc4C[C@@H](CCCCCCCCCS(=O)CCCC(F)(F)C(F)(F)F)[C@H]3[C@@H]1CC[C@@H]2O", "note": "(stereo not given in full)", "values": [{"measurement": "outcome", "setting": "[5]", "result": "inactive"}]}, {"smiles": "O=C(O)Cn1c(=O)n(Cc2ccc(Br)cc2F)c(=O)c2ccc(Cl)cc21", "values": [{"measurement": "outcome", "setting": "[4]", "result": "inactive"}]}, {"smiles": "Cc1c2ccccc2c(C)c2c1ccc1ccccc12", "values": [{"measurement": "outcome", "setting": "[3]", "result": "inactive"}]}, {"smiles": "CN(C)c1ccc(C(=C2C=CC(=[N+](C)C)C=C2)c2ccc(N(C)C)cc2)cc1", "values": [{"measurement": "outcome", "setting": "[3]", "result": "inactive"}]}, {"smiles": "COCCOC[C@H](CC1(C(=O)NC2CCC(C(=O)O)CC2)CCCC1)C(=O)Oc1ccc2c(c1)CCC2", "note": "(stereo not given in full)", "values": [{"measurement": "outcome", "setting": "[1]", "result": "inactive"}, {"measurement": "outcome", "setting": "[4]", "result": "inactive"}]}, {"smiles": "Fc1ccccc1[C@@H](F)COC1CCC(Nc2ncnc3[nH]ncc23)CC1", "note": "(stereo not given in full)", "values": [{"measurement": "AC50", "setting": "[2]", "result": "18.6 µM (active)"}]}, {"smiles": "CN(C)c1ccc(N=NS(=O)(=O)O)cc1", "values": [{"measurement": "outcome", "setting": "[1]", "result": "inactive"}]}, {"smiles": "O=C(c1ccc(O)cc1O)c1ccc(O)cc1O", "values": [{"measurement": "AC50", "setting": "[2]", "result": "12.9 µM (active)"}]}, {"smiles": "CC[C@H](c1ccc(O)cc1)[C@@H](CC)c1ccc(O)cc1", "values": [{"measurement": "AC50", "setting": "[5]", "result": "4.88 µM (active)"}]}, {"smiles": "COCC(C)OCC(C)OCC(C)O", "note": "(stereo not given)", "values": [{"measurement": "outcome", "setting": "[4]", "result": "inactive"}]}, {"smiles": "CCCN(C1CCN(C(=O)C2CCNCC2)CC1)[C@@H]1CCc2ccc(OC)cc2C1", "values": [{"measurement": "AC50", "setting": "[5]", "result": "35.2 µM (active)"}]}, {"smiles": "CCCOc1sc(C(=O)N2CCC(c3cc(CN)ccc3F)CC2)c(C)c1Br", "values": [{"measurement": "outcome", "setting": "[5]", "result": "inactive"}]}, {"smiles": "COc1cc(C(=O)NC2CCN(C)CC2)ccc1Nc1ncc2c(n1)N(C1CCCC1)CC(F)(F)C(=O)N2C", "values": [{"measurement": "AC50", "setting": "[5]", "result": "23.4 µM (active)"}]}]}
